# Reference: PubChem BioAssay (NCI)
# Where “and” joins values, the source holds several entries; their conditions need not be identical. Equal values may be shown once. About 83,000 compounds went through this panel and 20% of them were active in at least one assay; those are over-represented in the sample as a whole.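 For each line, cells grew in 96-well plates with the test compound present at a single concentration for 48 hours.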 A number with no mark means an inactive call. Calls of active or inactive are those of the source. Rule for the calls: active = growth percent below 10; inactive = the rest.
# Tested on: PC-3 prostate
# Assay: NCI-60 one-dose screen, 48 h (100 = growth as untreated, 0 = no growth, -100 = all killed)
# Details: 10 µM unless noted
row,SMILES,growth
1,Cc1ccc(C(=O)Nc2ccc(CN3CCN(C)CC3)c(C(F)(F)F)c2)cc1C#Cc1cnc(N)cc1C#N,-33.9% (active)
2,COc1cc(/C=C(/c2ccccc2)[N+](=O)[O-])c(OC)c2c1OCO2,-50.5% (active)
3,C[C@@H]1CC[C@@H]2[C@@H]1[C@H](OC(=O)/C=C/c1ccccc1)[C@]1(c3ccccc3)C[C@@H](NC(=O)CO)[C@@]2(C)O1,78.9%
4,Nc1ccc(-c2nc3ccc4[nH]ncc4c3c3c2CCCC3)cc1F,27.7%
5,C=C1CCC2C3(C)COC(c4ccc(NC(C)=O)cc4)OC3CCC2(C)C1C/C=C1/C(=O)OCC1O (stereo not given),42.2%
6,Cc1c(C(C)(C)O)cn2ncnc(Oc3ccc(NC(=O)Nc4ccc(Cl)c(C(F)(F)F)c4)cc3)c12,21.5%
7,Cc1ccccc1SSc1ccccc1C,66.7%
8,O=C(CC1(O)C(=O)Nc2ccc(Br)cc21)c1ccc(Cl)cc1 (stereo not given),81.6%
9,O/N=C(/c1ccccc1)c1ccc2c3c(cccc13)CC2,80% and 77.5%
10,Cc1ccc(/C=C2\COc3ccc(O)c(O)c3C2=O)cc1,-10.4% (active)
11,CC1(Cc2ccccc2)CC2=C(C(=O)O1)C(c1ccccc1)NC(=O)N2 (stereo not given),92%
12,[Cu+].[NH-][C@H]1C[N-]C(=O)[C@H]([C@H]2CCN=C(N)N2)[N-]C(=O)/C(=C\NC(N)=O)[N-]C(=O)[C@H](CNC(=O)C[C@@H](N)CCCN)[N-]C(=O)[C@H](CO)[N-]C1=O,96%
13,S=c1nc(CS)[nH]c2ccccc12,93.9%
14,Cc1oc2c(Cc3ccc(NC(=O)c4ccc(Cl)cc4)cc3)ncnc2c1C(=O)NO,97.7%
15,COc1ccc2c(c1)CCNC21C(=O)Nc2c(Br)cc(Br)cc21 (stereo not given),97.9%
16,COC(=O)c1nc(-c2ccccc2)oc1S(=O)(=O)N(C)CCO,63.2%
17,[2H]C([2H])([2H])Oc1cccc(/C=C/C(=O)/C=C(/C=C/c2cccc(OC([2H])([2H])[2H])c2OC([2H])([2H])[2H])OB(F)F)c1OC([2H])([2H])[2H],74.3%
18,N#Cc1ccccc1OCC(=O)Nc1nc2c(s1)COc1ccccc1-2,102%

row,SMILES,growth
1,COc1cc(/C=C2/C=C(c3ccc(C(C)(C)C)cc3)N(CCc3ccc(S(N)(=O)=O)cc3)C2=O)cc(OC)c1OC,8.07% (active)
2,Nc1n[nH]c2cccc(C#Cc3cccc(NC(=O)c4ccc(N5CCOCC5)c(C(F)(F)F)c4)c3)c12,1.76% (active)
3,Cc1nn(-c2nc(-c3cc4ccccc4oc3=O)cs2)c(C)c1N=Nc1ccccc1,106%
4,Cc1nnc(NS(=O)(=O)c2ccc(N=Nc3ccc(N)nc3N)cc2)s1,93.8% and 98.2%
5,COc1ccc(-c2csc(NC(=O)CN3CCN(CCO)CC3)n2)cc1NS(=O)(=O)c1cccc2c(N(C)C)cccc12,72.7%
6,C=C(c1ccc(C(=O)O)cc1)c1cc2c(cc1C)C(C)(C)CCC2(C)C,68.9%
7,O=[N+]([O-])c1cc(C(F)(F)F)ccc1Sc1ccc(C(F)(F)F)cc1[N+](=O)[O-],84.6%
8,COc1ccc2c(O)c(/C=C3\N=Nc4nc(C)ccc43)oc2c1CC1CCNCC1,69.2%
9,Cc1ccc(Nc2nc(-c3cc(O)c(C)c(C)c3O)cs2)cc1,71%
10,COc1cc(N=Nc2ccc(O)c3ncccc23)c2ncccc2c1,32.4%
11,CCCCCCCC/C=C\CCCCCCCCOc1ccccc1CC(=O)NCC[N+]1(C)CCOCC1,21.7%
12,Nc1ccc(S(=O)(=O)c2ccc(N)cc2)cc1,85.2% and 94.1%
13,C[C@]12CCc3c(ccc4cc(O)ccc34)[C@@H]1C[C@H](O)[C@@H]2O,78.5%
14,COc1ccc(C(c2cc(OC)c(OC)c(OC)c2)n2ccnc2)cc1O (stereo not given),20.7%
15,CN(C)CCCn1c2c(c3ccc(N4CCNCC4)cc3c1=O)C(=O)c1ccccc1-2,-34.7% (active)
16,Clc1ccc(Nc2nc(Nc3ccc(Cl)cc3)nc(Nc3ccc(-c4cc(-c5cccc(Cl)c5)on4)cc3)n2)cc1,86.7%
17,N#Cc1ccccc1-c1ccc(Cn2c(-c3cscn3)nc3c(Cl)cccc32)cc1,54.4%
